# Results taken from PMC7862700, “An all-to-all approach to the identification of sequence-specific readers for epigenetic DNA modifications on cytosine”.
# Experiments:
# Test in all cases: DAPPL (digital affinity profiling via proximity ligation, sequencing); 10 mM Tris-HCl pH 7.5, 50 mM NaCl, 1 mM DTT, 4% glycerol, room temperature, 30 min; GST-TFs on glutathione beads, 16-mer random dsDNA library, 0.1% formaldehyde crosslink after washing; high values mean tight binding
# FEV = target: T1, FEV (Homo sapiens, UniProt Q99581 1-238); conditions: protein: recombinant; tags: N-terminal GST; dsDNA, one strand shown
# T1 sequence: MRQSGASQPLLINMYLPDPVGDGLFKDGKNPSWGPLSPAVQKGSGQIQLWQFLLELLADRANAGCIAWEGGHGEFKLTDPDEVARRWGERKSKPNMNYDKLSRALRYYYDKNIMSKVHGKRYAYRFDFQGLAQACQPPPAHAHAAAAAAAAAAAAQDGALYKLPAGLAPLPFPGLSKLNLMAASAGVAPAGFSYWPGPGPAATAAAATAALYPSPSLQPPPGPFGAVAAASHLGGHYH
# How it was run: (§1)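 Pools were built from human transcription factors expressed in yeast as GST fusions, captured on glutathione beads and DNA-barcoded, along with a tag-only sample. Incubation with 200 nmole of a 16-mer random double-stranded DNA library lasted 30 min at room temperature in Tris/NaCl/DTT/glycerol buffer, and was followed by washing, 0.1% formaldehyde crosslinking, proximity ligation, PCR amplification and Illumina NextSeq500 sequencing. Binding signal is the quotient of each hexamer's read frequency for a factor and its frequency for the tag-only sample.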
# ETV5 = ETV5 (Homo sapiens, UniProt P41161 1-510); conditions: protein: recombinant; tags: N-terminal GST; dsDNA, one strand shown
# ETV5, sequence (P41161 whole entry): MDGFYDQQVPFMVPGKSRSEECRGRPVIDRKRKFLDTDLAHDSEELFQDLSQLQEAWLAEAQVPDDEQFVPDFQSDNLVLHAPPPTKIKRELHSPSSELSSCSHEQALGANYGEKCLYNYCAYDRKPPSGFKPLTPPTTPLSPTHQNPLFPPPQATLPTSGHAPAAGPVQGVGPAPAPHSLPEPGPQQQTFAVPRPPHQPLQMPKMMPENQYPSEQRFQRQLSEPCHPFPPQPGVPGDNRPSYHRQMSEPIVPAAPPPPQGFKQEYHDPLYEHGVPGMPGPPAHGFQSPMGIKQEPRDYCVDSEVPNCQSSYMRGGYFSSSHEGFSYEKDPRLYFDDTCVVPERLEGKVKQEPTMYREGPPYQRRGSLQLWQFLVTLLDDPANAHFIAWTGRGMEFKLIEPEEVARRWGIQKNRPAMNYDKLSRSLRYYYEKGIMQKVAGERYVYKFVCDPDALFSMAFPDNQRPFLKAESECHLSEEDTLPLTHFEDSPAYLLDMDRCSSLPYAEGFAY
# How it was run: as §1
# HSF1 = HSF1 (Homo sapiens, UniProt Q00613 1-529); conditions: protein: recombinant; tags: N-terminal GST; chain copies: 3; dsDNA, one strand shown
# HSF1, sequence (Q00613 whole entry): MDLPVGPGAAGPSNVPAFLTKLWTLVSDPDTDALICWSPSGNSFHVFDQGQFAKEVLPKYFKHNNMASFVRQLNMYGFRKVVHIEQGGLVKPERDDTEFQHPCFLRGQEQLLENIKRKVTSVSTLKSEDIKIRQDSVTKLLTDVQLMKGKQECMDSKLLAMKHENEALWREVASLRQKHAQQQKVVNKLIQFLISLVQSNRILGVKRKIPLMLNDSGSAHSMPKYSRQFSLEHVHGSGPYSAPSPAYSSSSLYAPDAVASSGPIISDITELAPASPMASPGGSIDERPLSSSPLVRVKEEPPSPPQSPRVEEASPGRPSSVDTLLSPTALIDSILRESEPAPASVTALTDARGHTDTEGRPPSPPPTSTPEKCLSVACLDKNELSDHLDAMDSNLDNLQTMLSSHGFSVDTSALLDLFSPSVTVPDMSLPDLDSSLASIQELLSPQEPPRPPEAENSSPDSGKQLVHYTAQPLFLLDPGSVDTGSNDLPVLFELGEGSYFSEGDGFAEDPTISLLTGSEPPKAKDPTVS
# How it was run: as §1
# SPIC = target: T2, SPIC (Homo sapiens, UniProt Q8N5J4 1-248); conditions: protein: recombinant; tags: N-terminal GST; dsDNA, one strand shown
# T2 sequence: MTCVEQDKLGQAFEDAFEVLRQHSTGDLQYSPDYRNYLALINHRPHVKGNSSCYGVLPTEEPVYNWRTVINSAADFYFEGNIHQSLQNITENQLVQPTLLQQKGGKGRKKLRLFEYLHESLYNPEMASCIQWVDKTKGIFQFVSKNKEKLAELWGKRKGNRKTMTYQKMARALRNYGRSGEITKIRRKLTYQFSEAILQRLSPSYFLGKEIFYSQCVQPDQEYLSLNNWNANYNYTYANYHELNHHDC
# How it was run: as §1
# ELF4 = ELF4 (Homo sapiens, UniProt Q99607 1-663); conditions: protein: recombinant; tags: N-terminal GST; dsDNA, one strand shown
# ELF4, sequence (Q99607 whole entry): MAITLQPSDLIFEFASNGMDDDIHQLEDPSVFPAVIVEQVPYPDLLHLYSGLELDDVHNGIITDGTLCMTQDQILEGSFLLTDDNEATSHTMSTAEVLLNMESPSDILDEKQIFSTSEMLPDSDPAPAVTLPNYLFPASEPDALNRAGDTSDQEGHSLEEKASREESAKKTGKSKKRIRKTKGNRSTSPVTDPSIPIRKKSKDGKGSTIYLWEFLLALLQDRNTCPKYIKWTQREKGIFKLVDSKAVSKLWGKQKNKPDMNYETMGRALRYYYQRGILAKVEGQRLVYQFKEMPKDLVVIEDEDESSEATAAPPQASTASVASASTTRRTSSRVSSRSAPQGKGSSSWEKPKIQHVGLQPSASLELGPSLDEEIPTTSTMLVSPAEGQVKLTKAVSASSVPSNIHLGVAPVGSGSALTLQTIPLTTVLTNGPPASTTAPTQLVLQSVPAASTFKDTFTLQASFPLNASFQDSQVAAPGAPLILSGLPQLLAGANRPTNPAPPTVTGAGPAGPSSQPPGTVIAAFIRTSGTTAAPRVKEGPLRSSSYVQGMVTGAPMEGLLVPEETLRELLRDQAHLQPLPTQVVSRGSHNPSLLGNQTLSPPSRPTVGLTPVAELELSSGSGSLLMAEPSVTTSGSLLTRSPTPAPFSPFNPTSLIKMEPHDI
# How it was run: as §1
# ELK4 = target: T3, ELK4 (Homo sapiens, UniProt P28324-2 1-405); conditions: protein: recombinant; tags: N-terminal GST; dsDNA, one strand shown
# T3 sequence: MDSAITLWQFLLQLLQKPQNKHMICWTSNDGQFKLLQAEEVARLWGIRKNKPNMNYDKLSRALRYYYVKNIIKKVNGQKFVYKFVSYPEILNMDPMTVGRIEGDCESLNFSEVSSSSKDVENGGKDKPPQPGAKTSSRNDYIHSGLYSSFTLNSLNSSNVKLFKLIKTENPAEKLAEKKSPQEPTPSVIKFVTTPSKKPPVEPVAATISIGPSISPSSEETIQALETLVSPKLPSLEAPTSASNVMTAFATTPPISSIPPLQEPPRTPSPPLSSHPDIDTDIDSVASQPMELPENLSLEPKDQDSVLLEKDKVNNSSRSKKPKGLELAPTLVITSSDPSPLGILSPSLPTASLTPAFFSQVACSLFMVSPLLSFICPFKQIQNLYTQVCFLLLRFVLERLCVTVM
# How it was run: as §1
# ETV2 = target: T4, ETV2 (Homo sapiens, UniProt O00321 1-342); conditions: protein: recombinant; tags: N-terminal GST; dsDNA, one strand shown
# T4 sequence: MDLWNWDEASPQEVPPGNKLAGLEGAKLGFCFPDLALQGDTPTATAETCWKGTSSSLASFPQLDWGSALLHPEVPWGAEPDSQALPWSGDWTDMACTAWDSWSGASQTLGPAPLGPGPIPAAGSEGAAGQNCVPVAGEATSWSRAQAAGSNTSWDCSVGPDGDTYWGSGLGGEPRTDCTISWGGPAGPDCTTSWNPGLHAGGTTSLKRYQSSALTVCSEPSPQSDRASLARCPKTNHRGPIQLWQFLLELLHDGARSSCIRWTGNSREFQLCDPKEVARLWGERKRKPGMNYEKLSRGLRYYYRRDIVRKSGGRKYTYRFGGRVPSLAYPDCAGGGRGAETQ
# How it was run: as §1
# ELF3 = target: T5, ELF3 (Homo sapiens, UniProt P78545 1-371); conditions: protein: recombinant; tags: N-terminal GST; dsDNA, one strand shown
# T5 sequence: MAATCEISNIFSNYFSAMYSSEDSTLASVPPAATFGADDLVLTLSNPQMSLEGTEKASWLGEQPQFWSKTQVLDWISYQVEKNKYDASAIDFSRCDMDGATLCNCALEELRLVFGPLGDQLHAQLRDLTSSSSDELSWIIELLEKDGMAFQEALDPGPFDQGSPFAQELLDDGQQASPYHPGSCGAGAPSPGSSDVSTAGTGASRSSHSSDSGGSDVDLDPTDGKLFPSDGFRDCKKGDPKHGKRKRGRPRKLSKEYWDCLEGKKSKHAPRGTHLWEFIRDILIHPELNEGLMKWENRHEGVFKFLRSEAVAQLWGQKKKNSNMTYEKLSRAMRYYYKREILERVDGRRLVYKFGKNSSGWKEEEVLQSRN
# How it was run: as §1
# CRX = CRX (Homo sapiens, UniProt O43186 1-299); conditions: protein: recombinant; tags: N-terminal GST; dsDNA, one strand shown
# CRX, sequence (O43186 whole entry): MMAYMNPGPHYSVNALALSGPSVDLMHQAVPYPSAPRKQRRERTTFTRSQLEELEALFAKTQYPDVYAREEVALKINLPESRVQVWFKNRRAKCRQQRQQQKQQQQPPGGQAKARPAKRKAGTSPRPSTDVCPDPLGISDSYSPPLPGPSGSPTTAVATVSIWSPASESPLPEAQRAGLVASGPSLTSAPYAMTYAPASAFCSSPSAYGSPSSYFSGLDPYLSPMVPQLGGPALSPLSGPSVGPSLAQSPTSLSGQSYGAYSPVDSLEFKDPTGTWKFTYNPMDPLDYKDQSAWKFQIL
# How it was run: as §1
# ETV1 = ETV1 (Homo sapiens, UniProt P50549 1-477); conditions: protein: recombinant; tags: N-terminal GST; dsDNA, one strand shown
# ETV1, sequence (P50549 whole entry): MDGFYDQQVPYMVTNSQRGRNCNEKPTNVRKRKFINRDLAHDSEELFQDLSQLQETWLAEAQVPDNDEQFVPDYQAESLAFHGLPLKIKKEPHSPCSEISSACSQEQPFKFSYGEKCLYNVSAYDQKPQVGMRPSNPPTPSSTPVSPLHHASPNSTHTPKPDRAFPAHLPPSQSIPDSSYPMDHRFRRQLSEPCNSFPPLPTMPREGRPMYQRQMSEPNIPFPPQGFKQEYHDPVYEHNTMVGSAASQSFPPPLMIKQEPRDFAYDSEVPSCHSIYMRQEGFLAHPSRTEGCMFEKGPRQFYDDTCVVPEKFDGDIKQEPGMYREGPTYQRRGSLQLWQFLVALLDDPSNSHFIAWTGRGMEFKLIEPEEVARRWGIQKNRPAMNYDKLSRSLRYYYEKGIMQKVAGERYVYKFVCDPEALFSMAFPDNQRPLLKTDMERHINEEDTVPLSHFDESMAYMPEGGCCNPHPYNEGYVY
# How it was run: as §1
sequence,measurement,setting,value
GTTAAT,binding signal,FEV,"1.08 fold enrichment (6-mer frequency, TF over GST control)"
same,binding signal,ETV5,"1.17 fold enrichment (6-mer frequency, TF over GST control)"
same,binding signal,HSF1,"1.6 fold enrichment (6-mer frequency, TF over GST control)"
same,binding signal,SPIC,"1.11 fold enrichment (6-mer frequency, TF over GST control)"
same,binding signal,ELF4,"1.14 fold enrichment (6-mer frequency, TF over GST control)"
same,binding signal,ELK4,"1.05 fold enrichment (6-mer frequency, TF over GST control)"
same,binding signal,ETV2,"1.18 fold enrichment (6-mer frequency, TF over GST control)"
same,binding signal,ELF3,"1.09 fold enrichment (6-mer frequency, TF over GST control)"
same,binding signal,CRX,"2.41 fold enrichment (6-mer frequency, TF over GST control)"
same,binding signal,ETV1,"1 fold enrichment (6-mer frequency, TF over GST control)"
